This passage reports Potency results from PubChem BioAssay (NCATS).

Records with an inconclusive call do not appear. Entries that show only a call come without a potency. Active and inactive are the calls of the source. Calls follow the shape of the full dose curve.

A short description of the first experiment: Primary qHTS for inhibitors of MERS-S pseudo-typed particle cell entry (AID 1479149). Also: nearly all actives have a fitted effect of over 60% in size. The note with it: MERS-S pseudotyped particle entry, luciferase; series mostly up to 57.1 µM. (In general: qHTS replaces the single test concentration by a dilution series.)
On to `CC(=O)OCC1=C(C(=O)O)N2C(=O)[C@@H](NC(=O)Cc3cccs3)[C@H]2SC1`, for which the Potency result is “inactive”.

Regarding `C[C@]12CCC(=O)C=C1CC[C@H]1[C@@H]3CC[C@](O)(C(=O)CO)[C@@]3(C)C[C@H](O)[C@@]12F`, the Potency entry was “inactive”.

Take `Nc1nc2ccc(OC(F)(F)F)cc2s1`: the Potency result is “inactive”.

Regarding `COC(=O)C1=C(C)NC(C)=C(C(=O)OCCc2ccc(N3CCN(C(c4ccccc4)c4ccccc4)CC3)cc2)C1c1cccc([N+](=O)[O-])c1` (stereo unspecified), the Potency entry is “inactive”.

As for `NC(=O)NC(=O)Cc1ccccc1`, the Potency entry is “inactive”.

Take `CN1C[C@H](C(=O)N[C@]2(C)O[C@@]3(O)[C@@H]4CCCN4C(=O)[C@H](Cc4ccccc4)N3C2=O)C=C2c3cccc4[nH]cc(c34)C[C@H]21`: the Potency result is “inactive”.

With `C[C@@H](CN1CC(=O)NC(=O)C1)N1CC(=O)NC(=O)C1`, the Potency entry was “inactive”.

On to `CCOC(=O)c1ccccc1O`, for which the Potency result was “inactive”.

As to `Nc1c(I)cc(I)c(C(=O)N(CCC(=O)O)c2ccccc2)c1I`, the Potency entry was “inactive”.

Take `O=C(O)/C=C(\CC(=O)O)C(=O)O`: the Potency entry is “inactive”.

In the case of `CC(C)COC(=O)c1ccc(N)cc1`, the Potency result is “inactive”.

For the compound `COC(=O)[C@@H]1[C@H]2C[C@H]3c4[nH]c5ccccc5c4CCN3C[C@@H]2CC[C@@H]1O`, the Potency entry is “inactive”.

Take `Cc1cccc(C)c1OCC(=O)N[C@@H](Cc1ccccc1)[C@@H](O)C[C@H](Cc1ccccc1)NC(=O)[C@H](C(C)C)N1CCCNC1=O`: the Potency entry was “inactive”.

As to `CC(=O)Nc1ccc(OC(=O)c2ccccc2OC(C)=O)cc1`, the Potency result is “inactive”.

For `NC(=O)c1cnccn1`, the Potency result is “inactive”.

Take `CN=C(NC#N)NCCSCc1nc[nH]c1C`: the Potency entry was “inactive”.

In the case of `O=C(O)CCCCC(=O)O`, the Potency result is “inactive”.

For `Oc1ccc(OCc2ccccc2)cc1`, the Potency result is “inactive”.

For `N#C[C@H]1C[C@H]2C[C@@H]2N1C(=O)[C@@H](N)C12CC3CC(CC(O)(C3)C1)C2`, the Potency result was “inactive”.

`CSCC[C@H](NC(=O)[C@H](Cc1ccc(OS(=O)(=O)O)cc1)NC(=O)[C@@H](N)CC(=O)O)C(=O)NCC(=O)N[C@@H](Cc1c[nH]c2ccccc12)C(=O)N[C@@H](CCSC)C(=O)N[C@@H](CC(=O)O)C(=O)N[C@@H](Cc1ccccc1)C(N)=O`: the Potency result was “inactive”.

Take `CCOC(=O)O[C@]1(C(=O)OCCl)CC[C@H]2[C@@H]3CCC4=CC(=O)C=C[C@]4(C)[C@H]3[C@@H](O)C[C@@]21C`: the Potency entry was “inactive”.

For the compound `CCCNC(C)C(=O)Nc1ccccc1C` (stereo unspecified), the Potency entry is “inactive”.

Regarding `CNNCc1ccc(C(=O)NC(C)C)cc1`, the Potency entry is “inactive”.

On to `O=c1cc(O)c(Cl)c[nH]1`, for which the Potency result is “inactive”.

On to `O=C(O)c1ccccc1S`, for which the Potency result is “inactive”.

With `Nc1nc(-c2ccccc2)c(Br)c(=O)[nH]1`, the Potency result is “inactive”.

As for `CCCCCCCN(CC)CCCC(O)c1ccc(NS(C)(=O)=O)cc1` (stereo unspecified), the Potency result is “inactive”.

For `CC(C)c1ccc2oc3nc(N)c(C(=O)O)cc3c(=O)c2c1`, the Potency result is “inactive”.

As to `O=C(c1ccccc1)c1ccccc1`, the Potency entry was “inactive”.

As for `Nc1ncnc2c1ncn2[C@@H]1O[C@H](CO)[C@@H](O)[C@H]1O`, the Potency entry was “inactive”.

For the compound `Clc1ccc2nsnc2c1NC1=NCCN1`, the Potency result is “inactive”.

On to `Cc1c(Nc2ncccc2C(=O)O)cccc1C(F)(F)F`, for which the Potency entry is “inactive”.

Consider `OC[C@H]1O[C@H](O[C@]2(CCl)O[C@H](CCl)[C@@H](O)[C@@H]2O)[C@H](O)[C@@H](O)[C@H]1Cl`, for which the Potency entry is “inactive”.

Consider `CO[C@@]1(NC(=O)CSCC#N)C(=O)N2C(C(=O)O)=C(CSc3nnnn3C)CS[C@@H]21`, for which the Potency result was “inactive”.

Regarding `CN1CCC[C@@H]1c1cccnc1`, the Potency result is “inactive”.

For the compound `CN[C@@H]1CCc2[nH]c3ccc(C(N)=O)cc3c2C1`, the Potency result was “inactive”.

Take `CC(C)OC(=O)OCOP(=O)(CO[C@H](C)Cn1cnc2c(N)ncnc21)OCOC(=O)OC(C)C`: the Potency entry was “inactive”.

As for `Cc1nnc(SCC2=C(C(=O)O)N3C(=O)[C@@H](NC(=O)Cn4cnnn4)[C@H]3SC2)s1`, the Potency result was “inactive”.

A further experiment is described as follows: Primary qHTS for Vero E6 cytotoxicity: counterscreen for inhibitors of SARS-S pseudo-typed particle cell entry (AID 1479150). Also: potency is read from the fitted curve at half-maximal effect. The note with it: cell viability; series mostly up to 57.1 µM.
Turning to `CC(=O)OCC1=C(C(=O)O)N2C(=O)[C@@H](NC(=O)Cc3cccs3)[C@H]2SC1`, the Potency entry is “inactive”.

For the compound `C[C@]12CCC(=O)C=C1CC[C@H]1[C@@H]3CC[C@](O)(C(=O)CO)[C@@]3(C)C[C@H](O)[C@@]12F`, the Potency result was “inactive”.

Consider `Nc1nc2ccc(OC(F)(F)F)cc2s1`, for which the Potency entry is “inactive”.

Take `COC(=O)C1=C(C)NC(C)=C(C(=O)OCCc2ccc(N3CCN(C(c4ccccc4)c4ccccc4)CC3)cc2)C1c1cccc([N+](=O)[O-])c1` (stereo unspecified): the Potency entry was “inactive”.

Regarding `NC(=O)NC(=O)Cc1ccccc1`, the Potency result was “inactive”.

In the case of `CN1C[C@H](C(=O)N[C@]2(C)O[C@@]3(O)[C@@H]4CCCN4C(=O)[C@H](Cc4ccccc4)N3C2=O)C=C2c3cccc4[nH]cc(c34)C[C@H]21`, the Potency entry is “inactive”.

In the case of `C[C@@H](CN1CC(=O)NC(=O)C1)N1CC(=O)NC(=O)C1`, the Potency result is “inactive”.

On to `CCOC(=O)c1ccccc1O`, for which the Potency entry was “inactive”.

For the compound `Nc1c(I)cc(I)c(C(=O)N(CCC(=O)O)c2ccccc2)c1I`, the Potency result was “inactive”.

Consider `O=C(O)/C=C(\CC(=O)O)C(=O)O`, for which the Potency result is “inactive”.

As to `CC(C)COC(=O)c1ccc(N)cc1`, the Potency result is “inactive”.

As to `COC(=O)[C@@H]1[C@H]2C[C@H]3c4[nH]c5ccccc5c4CCN3C[C@@H]2CC[C@@H]1O`, the Potency result is “inactive”.

Take `Cc1cccc(C)c1OCC(=O)N[C@@H](Cc1ccccc1)[C@@H](O)C[C@H](Cc1ccccc1)NC(=O)[C@H](C(C)C)N1CCCNC1=O`: the Potency entry was “inactive”.

For `CC(=O)Nc1ccc(OC(=O)c2ccccc2OC(C)=O)cc1`, the Potency result is “inactive”.

On to `NC(=O)c1cnccn1`, for which the Potency result was “inactive”.

Consider `CN=C(NC#N)NCCSCc1nc[nH]c1C`, for which the Potency entry is “inactive”.

With `O=C(O)CCCCC(=O)O`, the Potency entry is “inactive”.

`Oc1ccc(OCc2ccccc2)cc1`: the Potency result was “inactive”.

`N#C[C@H]1C[C@H]2C[C@@H]2N1C(=O)[C@@H](N)C12CC3CC(CC(O)(C3)C1)C2`: the Potency entry was “inactive”.

Consider `CSCC[C@H](NC(=O)[C@H](Cc1ccc(OS(=O)(=O)O)cc1)NC(=O)[C@@H](N)CC(=O)O)C(=O)NCC(=O)N[C@@H](Cc1c[nH]c2ccccc12)C(=O)N[C@@H](CCSC)C(=O)N[C@@H](CC(=O)O)C(=O)N[C@@H](Cc1ccccc1)C(N)=O`, for which the Potency entry was “inactive”.

With `CCOC(=O)O[C@]1(C(=O)OCCl)CC[C@H]2[C@@H]3CCC4=CC(=O)C=C[C@]4(C)[C@H]3[C@@H](O)C[C@@]21C`, the Potency entry was “inactive”.

For the compound `CCCNC(C)C(=O)Nc1ccccc1C` (stereo unspecified), the Potency entry was “inactive”.

As to `CNNCc1ccc(C(=O)NC(C)C)cc1`, the Potency entry was “inactive”.

Take `O=c1cc(O)c(Cl)c[nH]1`: the Potency entry was “inactive”.

For `O=C(O)c1ccccc1S`, the Potency result is “inactive”.

In the case of `Nc1nc(-c2ccccc2)c(Br)c(=O)[nH]1`, the Potency result was “inactive”.

With `CCCCCCCN(CC)CCCC(O)c1ccc(NS(C)(=O)=O)cc1` (stereo unspecified), the Potency entry was “inactive”.

`CC(C)c1ccc2oc3nc(N)c(C(=O)O)cc3c(=O)c2c1`: the Potency is 7.94 µM (active).

Turning to `O=C(c1ccccc1)c1ccccc1`, the Potency entry was “inactive”.

In the case of `Nc1ncnc2c1ncn2[C@@H]1O[C@H](CO)[C@@H](O)[C@H]1O`, the Potency result was “inactive”.

Turning to `Clc1ccc2nsnc2c1NC1=NCCN1`, the Potency result is “inactive”.

As to `Cc1c(Nc2ncccc2C(=O)O)cccc1C(F)(F)F`, the Potency entry is “inactive”.

Regarding `OC[C@H]1O[C@H](O[C@]2(CCl)O[C@H](CCl)[C@@H](O)[C@@H]2O)[C@H](O)[C@@H](O)[C@H]1Cl`, the Potency result is “inactive”.

For `CO[C@@]1(NC(=O)CSCC#N)C(=O)N2C(C(=O)O)=C(CSc3nnnn3C)CS[C@@H]21`, the Potency entry is “inactive”.

`CN1CCC[C@@H]1c1cccnc1`: the Potency result is “inactive”.

For the compound `CN[C@@H]1CCc2[nH]c3ccc(C(N)=O)cc3c2C1`, the Potency result was “inactive”.

Turning to `CC(C)OC(=O)OCOP(=O)(CO[C@H](C)Cn1cnc2c(N)ncnc21)OCOC(=O)OC(C)C`, the Potency entry was “inactive”.

Turning to `Cc1nnc(SCC2=C(C(=O)O)N3C(=O)[C@@H](NC(=O)Cn4cnnn4)[C@H]3SC2)s1`, the Potency result was “inactive”.
